{
  "source": "PubChem BioAssay",
  "note": "Values without a mark were called inactive. The rule behind the calls is not given here.",
  "data": [
    {"target": "Pantothenate synthetase (Mycobacterium tuberculosis (strain ATCC 25618 / H37Rv)) (UniProt P9WIL5)", "sequence (P9WIL5 whole entry, looked up)": "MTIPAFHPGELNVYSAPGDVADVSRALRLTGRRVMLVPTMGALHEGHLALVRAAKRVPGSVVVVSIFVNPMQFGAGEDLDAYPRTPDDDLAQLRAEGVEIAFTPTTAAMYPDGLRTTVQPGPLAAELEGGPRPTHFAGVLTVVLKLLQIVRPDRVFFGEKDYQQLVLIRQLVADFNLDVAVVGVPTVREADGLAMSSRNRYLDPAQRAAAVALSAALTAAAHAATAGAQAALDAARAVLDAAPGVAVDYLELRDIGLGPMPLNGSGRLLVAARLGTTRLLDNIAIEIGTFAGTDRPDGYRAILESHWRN", "assay": "Recombinant Mtb pantothenate synthetase (PanC) inhibitors, coupled enzyme, confirmatory (AID 375);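 note: 0% = full reaction with vehicle and 100% = no enzyme background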", "conditions": "coupled enzyme assay; at 10 µM, active compounds read high", "units": {"inhibition": "%"}, "values": [
      {"molecule": "O=C1CN(Cc2ccccc2)C(=NCc2ccco2)S1", "inhibition": 0},
      {"molecule": "COc1cccc(NC(=O)c2nnn(Cc3ccc(Br)cc3F)c2N)c1", "inhibition": 7},
      {"molecule": "CC(C)(C)n1nnnc1C(c1ccccc1)N1CCc2ccccc2C1", "note": "(stereo not given)", "inhibition": 0},
      {"molecule": "COCCn1nnnc1C(c1cccs1)N1CCN(c2cc(C)ccc2C)CC1", "note": "(stereo not given)", "inhibition": 0},
      {"molecule": "CCN1C(=O)OC2(CCCCC2)C1(C)O", "note": "(stereo not given)", "inhibition": 0},
      {"molecule": "CCCc1cc(Nc2cccc(OC)c2)n2ncnc2n1", "inhibition": 0},
      {"molecule": "O=C(C1CCC(CNc2c(N3CCCCC3)c(=O)c2=O)CC1)N1CCc2ccccc2C1", "note": "(stereo not given)", "inhibition": 0},
      {"molecule": "Nc1ccc(Sc2nnnn2-c2ccccc2)c(Cl)c1", "inhibition": 6},
      {"molecule": "Cc1ccc(C(c2sc3nc(C)nn3c2O)N2CC(C)OC(C)C2)cc1", "note": "(stereo not given)", "inhibition": 0},
      {"molecule": "CCOc1ccc(OCc2cccc(C(=O)N3CCOCC3)c2)cc1", "inhibition": 2},
      {"molecule": "S=c1[nH]nc(Cc2ccccc2)n1Cc1ccco1", "inhibition": 0},
      {"molecule": "CC(C)C12CN3CC(C(C)C)(CN(C1)C3c1ccc3c(c1)OCO3)C2=O", "note": "(stereo not given)", "inhibition": 0},
      {"molecule": "CC(C)C(=O)Nc1nnc(CCc2nnc(NC(=O)C(C)C)s2)s1", "inhibition": 2},
      {"molecule": "COc1ccc(C(=O)N(CCN2CCOCC2)CC(=O)NC2CCCC2)cc1OC", "inhibition": 1},
      {"molecule": "CCOC(=O)NC(c1ccccc1)C1CCCCC1=O", "note": "(stereo not given)", "inhibition": 0},
      {"molecule": "C/C(N)=C(/C#N)C(=O)COC(=O)COc1ccc(Cl)cc1", "inhibition": 5},
      {"molecule": "Cn1c(NC(=O)c2ccccc2NC(=O)C(C)(C)C)nc2ccccc21", "inhibition": 0},
      {"molecule": "COCCCNC(=O)c1ccc2c(c1)OCO2", "inhibition": 1},
      {"molecule": "C[C@H](CCC(=O)O)[C@H]1CC[C@H]2[C@@H]3C(=O)C[C@@H]4CC(=O)CC[C@]4(C)[C@H]3CC(=O)[C@]12C", "inhibition": 2},
      {"molecule": "Cc1ccc2nsnc2c1S(=O)(=O)N(Cc1cc2cccc(C)c2[nH]c1=O)CC1CCCO1", "note": "(stereo not given)", "inhibition": 0},
      {"molecule": "CC(C)(C)C1CCc2[nH]nc(C(=O)O)c2C1", "note": "(stereo not given)", "inhibition": 5},
      {"molecule": "CN(C)c1nc(Nc2ccc(Cl)cc2)nc(OCC#N)n1", "inhibition": 6},
      {"molecule": "Cc1ccc(Nc2nc(Oc3ccc(=O)[nH]n3)nc(N(C)C)n2)cc1", "inhibition": 0},
      {"molecule": "COc1ccc(C2=NOC(C(=O)Nc3cc(Br)ccc3O)C2)cc1OC", "note": "(stereo not given)", "inhibition": 3},
      {"molecule": "O=S(=O)(c1ccc(-c2csc(-c3cccnc3)n2)cc1)N1CCCCC1", "inhibition": 5},
      {"molecule": "Cc1nnc(SCC(=O)NCc2ccc3c(c2)OCO3)s1", "inhibition": 5},
      {"molecule": "O=C(c1cnn2c1NC(c1ccco1)CC2C(F)(F)F)N1CCN(c2cccc(Cl)c2)CC1", "note": "(stereo not given)", "inhibition": 4},
      {"molecule": "CCOC(=O)C1CCN(C(=O)C2CCN(S(=O)(=O)c3cc(Cl)ccc3Cl)CC2)CC1", "inhibition": 12},
      {"molecule": "CC1CC(C)CN(CCCNC(=O)COc2cc(=O)n(C)c3ccccc23)C1", "note": "(stereo not given)", "inhibition": 0},
      {"molecule": "Cc1c(NC(=O)C2CCCNC2=O)c(=O)n(-c2ccccc2)n1C", "note": "(stereo not given)", "inhibition": 0},
      {"molecule": "CC(C)OC(=O)CCCCCN1C(=O)CSC1=S", "inhibition": 1},
      {"molecule": "Cc1cc(Br)c(S(=O)(=O)n2nnc3ccccc32)cc1C", "inhibition": 2},
      {"molecule": "Cc1ccc(C)c(-n2nnnc2SCC(=O)NCCC2=CCCCC2)c1", "inhibition": 3},
      {"molecule": "Cc1nc2sc3c(c2c(=O)o1)CCC3", "inhibition": 2},
      {"molecule": "COc1ccc(CCNC(=O)CC2COc3ccccc3O2)cc1OC", "note": "(stereo not given)", "inhibition": 0},
      {"molecule": "COC(=O)c1ccccc1NC(=O)c1noc2c1CC(C(C)(C)C)CC2", "note": "(stereo not given)", "inhibition": 2},
      {"molecule": "COc1ccc(N2C(N)=C(C#N)C(c3cccnc3)C3=C2CC(C)(C)CC3=O)cc1", "note": "(stereo not given)", "inhibition": 0},
      {"molecule": "O=C(Nc1ncc(Cc2ccccc2)s1)C1CCCO1", "note": "(stereo not given)", "inhibition": 5},
      {"molecule": "CCOC(=O)c1sc2nc(C)cc(C)c2c1N", "inhibition": 0},
      {"molecule": "COc1cc(NC(=O)CSCc2cnn(-c3ccccc3)c2-n2cccc2)cc(OC)c1", "inhibition": 6}
    ]}
  ]
}
